Test [1] is described as follows: AP1 Signaling Pathway (AID 357). Note: % is set by controls: 0 for no effect and ±100 for the full control effect. The settings on record: ME-180 AP-1-bla reporter, EGF-induced, beta-lactamase ratio, 5 h; at 17.2 µM (top of the series) unless noted. The gist of the method: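 Read-out was the 460nm/530nm emission ratio (excitation 405nm) after CCF4 loading for 2.5 hours at room temperature. Cells carried an AP-1-driven beta-lactamase reporter, were stimulated with EC50 EGF plus compound for 5 hours, and AC50 values came from titrations.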

In test [2] the target is Glucocorticoid receptor (Homo sapiens) (UniProt P04150). Put plainly: GR-GFP Redistribution (AID 450;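 active = compounds whose dose series gives a full or clear partial fitted curve of increased nuclear translocation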; note: potency is the fitted concentration of half-maximal effect).
Glucocorticoid receptor (Homo sapiens), sequence (P04150 whole entry, looked up): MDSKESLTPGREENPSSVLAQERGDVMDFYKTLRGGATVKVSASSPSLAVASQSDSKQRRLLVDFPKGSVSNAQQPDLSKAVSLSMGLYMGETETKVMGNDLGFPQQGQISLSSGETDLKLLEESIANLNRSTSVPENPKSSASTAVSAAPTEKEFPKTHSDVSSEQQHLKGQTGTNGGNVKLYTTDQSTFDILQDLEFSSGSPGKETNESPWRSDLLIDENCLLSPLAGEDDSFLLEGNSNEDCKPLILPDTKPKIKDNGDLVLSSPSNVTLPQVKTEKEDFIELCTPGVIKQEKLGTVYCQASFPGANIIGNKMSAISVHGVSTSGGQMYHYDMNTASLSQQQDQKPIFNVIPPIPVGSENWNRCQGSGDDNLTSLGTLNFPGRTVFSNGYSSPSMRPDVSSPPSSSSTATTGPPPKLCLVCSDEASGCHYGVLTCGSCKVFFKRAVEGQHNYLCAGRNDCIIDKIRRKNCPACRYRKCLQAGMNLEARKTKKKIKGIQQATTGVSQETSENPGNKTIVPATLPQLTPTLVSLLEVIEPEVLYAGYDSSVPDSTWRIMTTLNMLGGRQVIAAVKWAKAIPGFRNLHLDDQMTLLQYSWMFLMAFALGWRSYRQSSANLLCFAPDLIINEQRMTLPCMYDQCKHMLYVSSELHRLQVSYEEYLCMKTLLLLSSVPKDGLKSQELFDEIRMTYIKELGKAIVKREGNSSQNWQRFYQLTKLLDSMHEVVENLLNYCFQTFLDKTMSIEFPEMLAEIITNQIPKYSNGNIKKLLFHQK
The nature of test [3]: qHTS Assay for Identification of Small Molecule Agonists for Hypoxia Response Element Signaling Pathway (AID 914; active = well fitted activation curve with a large enough effect in the signal ratio, with a control signal flat, not every such curve was filed as active; the % refers to the signal ratio; note: % of control where 0% means no effect). The settings on record: ME-180 (cervical carcinoma) HRE-bla reporter, beta-lactamase ratio, CoCl2, 17 h; activation: active compounds read high. The essentials:
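HRE-bla ME-180 cells with beta-lactamase reporter under hypoxia response element, compounds with EC50 CoCl2 for 17 hours at 37 C. CCF4 substrate, 460nm/530nm emission ratio gave %Activity; AC50 from titration series.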
For orientation: qHTS replaces the single test concentration by a dilution series.

Unmarked numbers belong to inactive results. Unless noted, calls come from the whole dose curve; as a rule, active = well fitted curve in either direction with a large enough effect (not every such curve was filed as active); inconclusive = small, poorly fitted or top-dose-only effect, or another doubt; inactive = flat fitted curve, though single readings scatter. Results filed as inconclusive are left out.

On to `Fc1ccc2[nH]c3c(N4CCSCC4)ncnc3c2c1`, for which the activity change, negative = inhibition in test [1] was -16.7%. In addition, the Potency in test [2] is above 20.6 µM.
Take `Cc1cc(C)c(C#N)c(SCc2[nH]nc3c2C(c2ccccc2)C(C#N)=C(N)O3)n1` (centres undefined): the activity change, negative = inhibition in test [1] is -21.7%. Further, in test [2], the Potency was above 20.6 µM. The activation in test [3] is -8.62%.
For `CSc1nc2sc3c(c2c2nnnn12)CCCC3`, the activity change, negative = inhibition in test [1] is 19.7%. Also, in test [2], the Potency was above 20.6 µM.
Consider `Cc1c([C@H]2[C@@H](CC#N)C2(C)C)c2ccccc2n1C`, for which the activity change, negative = inhibition in test [1] was -11.6%. For the same compound, in test [2], the Potency was above 20.6 µM.

Source of the values: PubChem BioAssay (NCATS).
